{
  "source": "PubChem BioAssay AID493087",
  "about": "(The Scripps Research Institute Molecular Screening Center, 2011)",
  "note": "Hit rate of the full screen: of about 340,000 compounds, about 240 (0.071%) were called active.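 The calls were made as follows: active = activation above the mean of all tested compounds plus 3 SD, set per screening campaign (cut at about 17% in these data); inactive = the rest.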 The sample as a whole holds a higher share of actives than the screen did.",
  "data": [
    {"molecular_target": "Insulin-degrading enzyme (Homo sapiens) (UniProt P14735)", "sequence (P14735 whole entry, looked up)": "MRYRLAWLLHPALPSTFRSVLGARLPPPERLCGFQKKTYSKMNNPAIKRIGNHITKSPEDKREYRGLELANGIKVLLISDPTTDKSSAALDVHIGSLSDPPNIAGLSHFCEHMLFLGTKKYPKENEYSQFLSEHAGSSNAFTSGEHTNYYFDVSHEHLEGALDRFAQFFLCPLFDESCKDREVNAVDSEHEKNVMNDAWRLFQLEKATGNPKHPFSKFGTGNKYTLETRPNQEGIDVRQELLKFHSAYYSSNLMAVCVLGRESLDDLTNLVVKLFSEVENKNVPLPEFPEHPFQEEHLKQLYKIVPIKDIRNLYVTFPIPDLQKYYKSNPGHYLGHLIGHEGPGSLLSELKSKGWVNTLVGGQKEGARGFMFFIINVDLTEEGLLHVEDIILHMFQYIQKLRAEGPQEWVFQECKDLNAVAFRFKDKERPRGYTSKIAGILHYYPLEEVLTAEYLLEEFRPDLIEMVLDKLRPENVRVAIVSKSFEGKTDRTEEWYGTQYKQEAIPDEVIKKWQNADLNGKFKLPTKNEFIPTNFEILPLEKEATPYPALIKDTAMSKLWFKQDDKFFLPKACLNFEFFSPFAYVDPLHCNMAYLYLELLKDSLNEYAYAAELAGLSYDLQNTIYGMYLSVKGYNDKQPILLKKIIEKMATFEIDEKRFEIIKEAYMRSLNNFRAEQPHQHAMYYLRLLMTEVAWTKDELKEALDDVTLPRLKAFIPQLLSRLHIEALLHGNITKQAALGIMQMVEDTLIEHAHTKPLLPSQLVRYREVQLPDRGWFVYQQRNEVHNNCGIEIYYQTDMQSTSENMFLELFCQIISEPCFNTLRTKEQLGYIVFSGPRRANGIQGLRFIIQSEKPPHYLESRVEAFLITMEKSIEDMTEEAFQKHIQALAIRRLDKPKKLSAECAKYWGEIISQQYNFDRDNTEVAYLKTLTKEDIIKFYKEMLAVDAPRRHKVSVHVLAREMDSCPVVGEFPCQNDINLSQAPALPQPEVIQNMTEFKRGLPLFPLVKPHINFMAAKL", "test": "human IDE activators in live cells, primary screen, fluorescence polarization, HEK cells, FAbeta-B substrate (AID 493087)", "settings": "FAbeta-B cleavage, at 5.96 µM, active compounds read high, 0% vehicle, 100% cell-free pure enzyme wells", "values": [
      {"smiles": "Cn1c2c(c(=O)n(C)c1=O)[C@@H]1c3c(ccc4ccccc34)OC[C@@H]1CO2", "activation": "9.31% (inactive)"},
      {"smiles": "O=S(=O)(c1ccc2ccccc2c1)N1CCN(S(=O)(=O)N2CCOCC2)CC1", "activation": "-4.09% (inactive)"},
      {"smiles": "CCOc1ccc(CCNC(=O)COC(=O)C2CCN(S(=O)(=O)c3ccccc3)CC2)cc1OCC", "activation": "2.21% (inactive)"},
      {"smiles": "CC(=O)N1c2ccc(S(=O)(=O)N3CCCC(C(=O)Nc4cccc(F)c4)C3)cc2CC1C", "note": "(configuration not stated)", "activation": "5.74% (inactive)"},
      {"smiles": "CN(CC(=O)NC1CCCCC1)S(=O)(=O)c1cccc2cccnc12", "activation": "4.22% (inactive)"},
      {"smiles": "Cc1cc2oc(C(=O)Nc3c(C)n(C)n(-c4ccccc4)c3=O)c(C)c2cc1Cl", "activation": "1.29% (inactive)"},
      {"smiles": "Cc1cccc(CCNC(=O)Cn2ncc3c([nH]c4ccc(C)cc43)c2=O)c1", "activation": "4.1% (inactive)"},
      {"smiles": "CC(=O)c1cccc(-n2nnnc2SCC(=O)NNC(=O)C2CCCCC2)c1", "activation": "6.48% (inactive)"},
      {"smiles": "Oc1ccc(C2Nc3cccc4cccc(c34)N2)cc1", "activation": "19.4% (active)"},
      {"smiles": "CCCCCCCCCCOC(=O)Cn1c(COc2ccc(C)cc2)[n+](C)c2ccccc21", "activation": "21.7% (active)"},
      {"smiles": "CCC(=O)Nc1cccc(C2=NOC3(C2)C[C@@H](C(N)=O)N(C(=O)c2cc([N+](=O)[O-])cc([N+](=O)[O-])c2C)C3)c1", "note": "(some centres not stated)", "activation": "5.78% (inactive)"},
      {"smiles": "S=C1Nc2cc(Cl)ccc2Sc2ccccc21", "activation": "0.11% (inactive)"},
      {"smiles": "CN(C)C(=O)c1cc(Br)ccc1Cl", "activation": "7.04% (inactive)"},
      {"smiles": "CC(C)[C@@H](C(=O)OCC(=O)c1ccc2c(c1)NC(=O)CO2)N1C(=O)c2ccccc2C1=O", "activation": "6.47% (inactive)"},
      {"smiles": "O=C(NCc1ccncc1)C(=O)NCC1OCCN1S(=O)(=O)c1ccc(Br)cc1", "note": "(configuration not stated)", "activation": "1.15% (inactive)"},
      {"smiles": "COc1cccc2sc(N(CCCN(C)C)C(=O)C(c3ccccc3)c3ccccc3)nc12", "activation": "31% (active)"},
      {"smiles": "C=CCn1c(=O)c(C(=O)NCc2ccc3c(c2)OCO3)c(O)c2ccccc21", "activation": "3.17% (inactive)"},
      {"smiles": "N#C/C(=C/c1cccc([N+](=O)[O-])c1)c1nnc2n1CCCCC2", "activation": "1.53% (inactive)"},
      {"smiles": "CCOC(=O)C1(C(F)(F)F)N=C(N(C)C)OC(N(C)C)=N1", "activation": "8.14% (inactive)"},
      {"smiles": "COc1cccc2sc(N(CCCN(C)C)C(=O)CCS(=O)(=O)c3ccccc3)nc12", "activation": "5.71% (inactive)"},
      {"smiles": "O=S(=O)(Nc1ccc2ccccc2c1)N1CCCCC1", "activation": "1.85% (inactive)"},
      {"smiles": "C#CCOCCOCCOCCNc1nc(N2CCN(C(=O)[C@H](CCC(=O)O)n3cc(CN)nn3)CC2)nc(N2CCN(C(=O)[C@H](CCC(=O)O)n3cc(CN)nn3)CC2)n1", "activation": "1.77% (inactive)"},
      {"smiles": "O=c1c([N+](=O)[O-])cccn1Cc1ccc(F)cc1Cl", "activation": "-1.28% (inactive)"},
      {"smiles": "CCOC(=O)C1(CC2CCCCO2)CCN(Cc2nc(-c3cccs3)oc2C)CC1", "note": "(configuration not stated)", "activation": "-1.12% (inactive)"},
      {"smiles": "CCN1CCN(C(=O)C2(NC(=O)Nc3cccc(F)c3)CCCCC2)CC1", "activation": "4.93% (inactive)"},
      {"smiles": "O=C1CCC[C@@H]2CC(N3CCCCC3)C[C@@H]3CCN1[C@H]23", "note": "(some centres not stated)", "activation": "3.58% (inactive)"},
      {"smiles": "C#CCOCCOCCOCCNc1nc(N2CCN(C(=O)CCCCCCCCCCNC(=O)Cn3cc(CCCCCN)nn3)CC2)nc(N2CCN(C(=O)CCCCCCCCCCNC(=O)[C@H](CO)n3cc(CCCSC)nn3)CC2)n1", "activation": "32.6% (active)"},
      {"smiles": "C#CCOCCOCCOCCNc1nc(N2CCN(C(=O)CCCCCCCCCCNC(=O)[C@H]([C@@H](C)CC)n3cc(CCCCN=C(N)N)nn3)CC2)nc(N2CCN(C(=O)CCCCCCCCCCNC(=O)[C@H](CO)n3cc(CCCSC)nn3)CC2)n1", "activation": "58% (active)"},
      {"smiles": "CN(C)S(=O)(=O)c1ccc(N2CCCC2=O)c([N+](=O)[O-])c1", "activation": "5.59% (inactive)"},
      {"smiles": "Cn1nccc1C(=O)N1CCCC(C(=O)c2ccc(Oc3ccccc3)cc2)C1", "note": "(configuration not stated)", "activation": "-8.2% (inactive)"},
      {"smiles": "CCOC(=O)C1(CCOc2ccccc2)CCN(Cc2cc(OC)cc(OC)c2)CC1", "activation": "-1.76% (inactive)"},
      {"smiles": "COc1cccc(NC(=O)CC(c2ccc(OC(C)C)cc2)c2ccccc2OC)c1", "note": "(configuration not stated)", "activation": "5.55% (inactive)"},
      {"smiles": "CN(C(=O)CSc1nnc(C2CC2)n1C)C1CCCc2ccccc21", "note": "(configuration not stated)", "activation": "0.43% (inactive)"},
      {"smiles": "Oc1ccc(-c2nc3ccccc3nc2-c2ccc(O)cc2O)c(O)c1", "activation": "3.04% (inactive)"},
      {"smiles": "CCOC(=O)C1CCN(S(=O)(=O)c2ccc3c(c2)N(C)C(=O)CC(=O)N3C)CC1", "activation": "4.32% (inactive)"},
      {"smiles": "CC1=C/C(=N\\OS(=O)(=O)c2ccccc2)C=CC1=O", "activation": "-10.8% (inactive)"},
      {"smiles": "O=C(O)c1ccc(S(=O)(=O)N2CCC(Cc3ccccc3)CC2)cc1", "activation": "-5.76% (inactive)"},
      {"smiles": "CCCC[C@@H]1CN=C(N)N1CCc1cc(C(F)(F)F)cc(C(F)(F)F)c1", "activation": "5.76% (inactive)"},
      {"smiles": "C#CCOCCOCCOCCNc1nc(N2CCN(C(=O)[C@H](CCCN=C(N)N)n3cc(C(N)[C@@H](C)CC)nn3)CC2)nc(N2CCN(C(=O)[C@H](CO)n3cc([C@@H](N)C(C)C)nn3)CC2)n1", "note": "(some centres not stated)", "activation": "-0.94% (inactive)"},
      {"smiles": "COCCNC(=O)COc1ccccc1C", "activation": "3.83% (inactive)"},
      {"smiles": "C#CCOCCOCCOCCNc1nc(N2CCOCC2)nc(N2CCN(C(=O)[C@H](Cc3ccc(O)cc3)n3cc(CCO)nn3)CC2)n1", "activation": "-1.07% (inactive)"},
      {"smiles": "CCCC(C)C(=O)OCC(=O)Nc1c(Br)cc(C)cc1Br", "note": "(configuration not stated)", "activation": "4.33% (inactive)"},
      {"smiles": "CCOC(=O)N1CCN(Cc2nc3ccc([N+](=O)[O-])cc3c(=O)n2-c2cccc(OC)c2)CC1", "activation": "1.47% (inactive)"},
      {"smiles": "O=C1/C(=C\\c2ccc(O)cc2)CCC1CNc1ccc(Cl)cc1", "note": "(configuration not stated)", "activation": "-1.61% (inactive)"},
      {"smiles": "O=C(NCCc1ccc(F)cc1)c1ccc2nccnc2c1", "activation": "-0.11% (inactive)"},
      {"smiles": "Cc1ccc(NC2CCCN(C(=O)CCC3(C)CC3)C2)cc1C", "note": "(configuration not stated)", "activation": "3.99% (inactive)"},
      {"smiles": "COc1ccc(S(=O)(=O)N2CCN(c3cnccn3)CC2)cc1", "activation": "0.13% (inactive)"}
    ]}
  ]
}
